The values below come from PubChem BioAssay.

Assay [1] is described as follows: circadian clock period modulators, cell-based, LOPAC library, luminescence reporter (AID 2774; call rule not given here;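 note: values are relative to mean of DMSO wells on each plate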). Particulars: circadian reporter cells, at 7 µM, actives lie on both sides.
Assay [2] can be described thus: liver-stage malaria parasite growth inhibition, primary screen, cell-based, HepG2, luciferase luminescence, HepG2 viability (AID 624349; in the data active = parasite load remaining mostly below about 12%, no sharp cut-off; inactive = mostly above about 10%;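 note: 100% = mean of DMSO negative control wells on the same plate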). Particulars: P. berghei liver stage in HepG2, luciferase luminescence, concentration not given here; parasite load remaining: stronger effect = lower value; viability: measured here: HepG2 viability without parasites.
The subject of assay [3] is Hepatitis C virus NS3 helicase. Briefly: HCV NS3 helicase inhibitors, primary screen, biochemical, fluorescence polarization, LOPAC1280 library (AID 687035; in the data active = inhibition above about 37%). The settings on record: Purified HCV NS3 helicase, Cy5-dT15 ssDNA binding fluorescence polarization; stronger effect = higher value; concentration not given here. On the technique in general: Fluorescence polarisation rises when a labelled molecule tumbles more slowly, as on binding a larger partner.

A short description of assay [4]: Cy5 fluorescence quenching or enhancement artefacts, artefact control for HCV NS3 helicase inhibitor project, biochemical, LOPAC1280 (AID 687037; call rule not given here). Particulars: Cy5-DNA-NS3h complex fluorescence interference counterscreen. (In general: A counterscreen serves to expose hits that act by an unwanted route or on another target.)
Assay [5] in a line: sensitizers of A549 cells to miR-34 induction, primary screen, imaging, A549 dox-inducible miR-34, nuclei and caspase counts (AID 1347080). The settings on record: A549 miR-34 inducible, Hoechst nuclei count, 48 h.
Assay [6] is described as follows: phospholipid biosynthesis inhibitors in animal cells, primary screen, cell-based, LOPAC library, screen 4 (AID 1347384; call rule not given here). The settings on record: phospholipid biosynthesis inhibition screen, at 10 µM.
Assay [7] is described as follows: survival rescue of mitochondrial mutant cells in low glucose, primary screen, MELAS cybrids, Rieske KO mouse fibroblasts, CellTiter-Glo (AID 1508586;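 active = mean z-score across replicates of 1.96 or higher in either the MELAS or the Rieske mutant cell line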;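 note: z relative to plate mean and SD of compound and empty wells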). On the technique in general: In ATP-based viability assays light output follows the ATP content of the culture.
A short description of assay [8]: viability rescue of complex I mutant cybrids, primary screen, cell-based, galactose medium, ATP luminescence (AID 1645843;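 active = z-score of at least 1.8 in each of two replicates, scored against plate mean and spread of sample wells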;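 note: positive z means more ATP and so rescue of galactose-driven cybrid death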). Particulars: complex I mutant cybrid cells, 72 h, stronger effect = higher value.
Assay [9] in a line: hESC survival regulators, cell-based (AID 493140; call rule not given here;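 note: cells exposed to compounds for four days before counting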). The settings on record: human embryonic stem cell survival screen; stronger effect = higher value.
A short description of assay [10]: inhibitors of Cryptococcus chitosan production, flow cytometry, Cibacron Brilliant Red staining (AID 1347148; call rule not given here;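 note: compound exposure lasted three days at 37 degrees C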). The settings on record: Cryptococcus neoformans chitosan, stronger effect = lower value; at 10 µM unless noted.
Assay [11] can be described thus: modifiers of HSF1 nuclear foci, imaging, Selleck Cancer Library (AID 1347162; in the data active = plate-normalised HSF1 focus index below about 0.46). The settings on record: human cells, at 10 µM; SSMD: measured here: HSF1 foci SSMD mean; cell count: measured here: cell number; plate-normalised HSF1 focus index: stronger effect = lower value.
The mark [12] stands for this setting: stronger effect = lower value, cell number ratio, induced over uninduced.
[13] abbreviates: measured here: relative caspase fold change +Dox/-Dox.
Setting [14] is: measured here: total cells with miR-34 induction, stronger effect = lower value.
The mark [15] stands for this setting: measured here: total cells without miR-34 induction.
Where [16] appears, read: MELAS cybrid survival, CellTiter-Glo 48 h, stronger effect = higher value.
[17] abbreviates: Rieske KO mouse fibroblast survival, CellTiter-Glo 72 h.

“And” between values parts separate entries of the source, which are not always exact repeats. Equal entries are not always repeated. Some compounds were tested as several samples or in several runs, with calls that do not always agree. The source made the active and inactive calls.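 Rule for the calls, unless noted: active = compounds whose cell count with miR-34 switched on is under 0.7 times the count with it off; inactive = the rest.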

As usually defined, the viability is the share of living cells, or the viability signal relative to a control. The term inhibition denotes the drop in the measured response relative to a control, in per cent. As to `CC(C)NC[C@H](O)c1ccc(O)c(O)c1`, the period change in [1] was 0.03 h (inactive). The parasite load remaining in [2] was 71.3% (inactive). Also, in assay [2], the viability worked out at 68.4%. Also, the inhibition in assay [3] is 3% (inactive) and -5% (inactive). For the same compound, the fluorescence ratio (interference) in assay [4] is 1 (inactive) and 0.9 (inactive). In addition, the fold change in [5] (setting [12]) was 1.16 (inactive) and 1.1 (inactive) and 0.953 (inactive); in assay [5] (setting [13]) it was 0.694 and 0.901 and 0.646. Further, the cell count was 9390 and 11000 and 9560 in assay [5] (setting [14]); 8130 and 10100 and 10000 in [5] (setting [15]). For the same compound, the result in [6] was inactive. Further, the z-score in assay [7] (setting [16]) was -0.508 (inactive); in assay [7] (setting [17]), -0.956; in assay [8], -1.02 (inactive) and -1.29 (inactive).

As for `CCCCCCCCCCCCC/C=C/[C@@H](O)[C@H](CO)N(C)C`, the survival in [9] was 80.2 (inactive). In addition, the fold change in [5] (setting [12]) was 1.08 (inactive) and 0.933 (inactive); in [5] (setting [13]), 1.39 and 1.34. Moreover, the cell count in [5] (setting [14]) is 5480; in assay [5] (setting [15]), 5090 and 5880. In assay [10], the fold fluorescence was 6.79 (inactive).

In the case of `Nc1ccc2ncnc(NCCc3ccc(Oc4ccccc4)cc3)c2c1`, the parasite load remaining in assay [2] was 1.5% (active). In [2], this compound registered a viability of 70.6%. The fold change in assay [5] (setting [12]) was 0.738 (inactive) and 0.708 (inactive) and 0.683 (active); in assay [5] (setting [13]), 1.4 and 1.31 and 3.23. In addition, the cell count in assay [5] (setting [14]) is 2180 and 3030 and 5480; in assay [5] (setting [15]), 2950 and 4280 and 8020; in assay [11], 2600. Moreover, in assay [11], the SSMD is -5.88. Also, in assay [11], the plate-normalised HSF1 focus index is 0.65 (inactive). In addition, the results for the z-score in assay [7] (setting [16]) and in assay [7] (setting [17]) were -0.305 (inactive) and -0.135, respectively.

Consider `CCCCC[C@H](O)/C=C/[C@H]1C(=O)C=C[C@@H]1C/C=C\CCCC(=O)O`, for which the survival in assay [9] was 86.8 (inactive). The fold change in assay [5] (setting [12]) was 0.937 (inactive) and 0.931 (inactive); in assay [5] (setting [13]) it was 1.17 and 1.23. Further, the cell count was 6120 and 6100 in assay [5] (setting [14]); 6540 and 6550 in [5] (setting [15]). Further, in assay [10], the fold fluorescence is 4.57 (inactive).

Regarding `CCCCC[C@H](O)/C=C/[C@H]1C=CC(=O)[C@@H]1C/C=C\CCCC(=O)O`, the survival in assay [9] is 122 (inactive). The fold change was 0.976 (inactive) and 0.946 (inactive) in assay [5] (setting [12]); 1.27 and 1.82 in assay [5] (setting [13]). Further, the cell count is 5740 and 5500 in [5] (setting [14]); 5880 and 5820 in assay [5] (setting [15]). Further, in assay [10], the fold fluorescence is 4.51 (inactive).

As for `CCCCCCCC(=O)OC[C@H](CO)OC(=O)CCCCCCC`, in assay [9], the survival is 75.3 (inactive). For the same compound, the fold change in [5] (setting [12]) was 1 (inactive) and 1.04 (inactive); in assay [5] (setting [13]), 1.36 and 0.811. The cell count in assay [5] (setting [14]) was 5210 and 5590; in assay [5] (setting [15]), 5190 and 5400. In [10], the fold fluorescence is 6.5 (inactive).

Turning to `C#CCCCCCCCCCCCCCCCC(=O)O`, the survival in assay [9] was 96.8 (inactive). Moreover, the fold change in assay [5] (setting [12]) was 0.987 (inactive) and 1.06 (inactive); in [5] (setting [13]), 1.49 and 0.91. The cell count in [5] (setting [14]) is 5840 and 5920; in assay [5] (setting [15]), 5920 and 5580. In [10], the fold fluorescence was 5.76 (inactive).

Take `CCCCC[C@H](O)/C=C/C1=C(C/C=C\CCCC(=O)O)C(=O)CC1`: the survival in assay [9] was 130 (inactive). In addition, the fold change was 0.969 (inactive) and 0.886 (inactive) in assay [5] (setting [12]); 1.57 and 1.52 in assay [5] (setting [13]). For the same compound, the cell count in assay [5] (setting [14]) is 6100 and 5600; in assay [5] (setting [15]), 6300 and 6320. For the same compound, the fold fluorescence in [10] was 3.98 (inactive).
